Legend:
Experiment in all cases: PBM binding z-score (relative to random genomic background probes); higher = stronger binding; sequences stand for … in GC…GCGATTGACAGCGTAGAATGAAGG
[1] = test system: FXR:RXRa (NR concentration 270 nM, RXRa partner concentration 90 nM)
How it was run: (§1)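 Ligand-free nuclear receptor dimers were bound for 1 h to custom Agilent 4×180K protein-binding microarrays. Detection used antibodies against each partner (one per run). Binding z-scores rest on regression-normalized fluorescence, with random background probes as the reference.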

[2] = test system: LXRa:RXRa (NR concentration 270 nM, RXRa partner concentration 90 nM)
How it was run: as §1

[3] = test system: LXRa homodimer (NR concentration 270 nM)
How it was run: as §1

[4] = test system: LXRb:RXRa (NR concentration 270 nM, RXRa partner concentration 90 nM)
How it was run: as §1

[5] = test system: LXRb homodimer (NR concentration 270 nM)
How it was run: as §1

[6] = test system: PPARa:RXRa (NR concentration 270 nM, RXRa partner concentration 90 nM)
How it was run: as §1

[7] = test system: PPARg:RXRa (NR concentration 180 nM, RXRa partner concentration 90 nM)
How it was run: as §1

[8] = test system: PPARg:RXRa 270nM:90nM, anti-RXR (NR concentration 270 nM, RXRa partner concentration 90 nM)
How it was run: as §1

[9] = test system: PPARg:RXRa 30nM:10nM, anti-RXR (NR concentration 30 nM, RXRa partner concentration 10 nM)
How it was run: as §1

[10] = test system: PPARg:RXRa 90nM:30nM, anti-RXR (NR concentration 90 nM, RXRa partner concentration 30 nM)
How it was run: as §1

GCTTACGGGGCAAAGGTTATAGCATGAATAGAAT
PBM binding z-score [1]: 2.32
PBM binding z-score [2]: 2.71
PBM binding z-score [3]: 0.016
PBM binding z-score [4]: 3.48
PBM binding z-score [5]: 0.208
PBM binding z-score [6]: 5.38
PBM binding z-score [7]: 8.91
PBM binding z-score [8]: 8.3
PBM binding z-score [9]: 7.37
PBM binding z-score [10]: 9.06

TAGCCTAGGTCTTTGGGCCAGTATAGTACGCATC
PBM binding z-score [1]: -0.684
PBM binding z-score [2]: -0.824
PBM binding z-score [3]: -0.792
PBM binding z-score [4]: -0.788
PBM binding z-score [5]: -0.858
PBM binding z-score [6]: -1.04
PBM binding z-score [7]: 0.0223
PBM binding z-score [8]: -0.571
PBM binding z-score [9]: -0.609
PBM binding z-score [10]: -0.513

ATCTCTAGGTACAGATAGTTCAGTGAATGCAAAT
PBM binding z-score [1]: 0.079
PBM binding z-score [2]: 0.141
PBM binding z-score [3]: 0.396
PBM binding z-score [4]: 0.242
PBM binding z-score [5]: 0.548
PBM binding z-score [6]: 0.12
PBM binding z-score [7]: 0.349
PBM binding z-score [8]: 0.108
PBM binding z-score [9]: 0.29
PBM binding z-score [10]: 0.33

CCTACTGGGCCACGAAAGGTCATCGATTCAGTGA
PBM binding z-score [1]: 3.74
PBM binding z-score [2]: 5.24
PBM binding z-score [3]: 4.54
PBM binding z-score [4]: 4.28
PBM binding z-score [5]: 0.188
PBM binding z-score [6]: 5.09
PBM binding z-score [7]: 5.36
PBM binding z-score [8]: 5.2
PBM binding z-score [9]: 2.42
PBM binding z-score [10]: 4.73

TCTAGTTGGTCACGGAGGTAACACACGACGGGTA
PBM binding z-score [1]: 0.499
PBM binding z-score [2]: 0.13
PBM binding z-score [3]: -0.316
PBM binding z-score [4]: 0.404
PBM binding z-score [5]: 0.515
PBM binding z-score [6]: 1.02
PBM binding z-score [7]: 1.34
PBM binding z-score [8]: 1.92
PBM binding z-score [9]: 3.23
PBM binding z-score [10]: 2.25

CGAACGAGGGCATGAGTTGAAAGCAAATGCCGAT
PBM binding z-score [1]: 0.434
PBM binding z-score [2]: 0.165
PBM binding z-score [3]: -0.523
PBM binding z-score [4]: 0.0977
PBM binding z-score [5]: -0.959
PBM binding z-score [6]: 1.85
PBM binding z-score [7]: 1.37
PBM binding z-score [8]: 1.83
PBM binding z-score [9]: 0.552
PBM binding z-score [10]: 1.12

TCTTGTAGATTAAAGGTTAAGAAAGCCGAAGCCT
PBM binding z-score [1]: 1.25
PBM binding z-score [2]: 1.98
PBM binding z-score [3]: 0.568
PBM binding z-score [4]: 1.82
PBM binding z-score [5]: 0.134
PBM binding z-score [6]: 3.56
PBM binding z-score [7]: 5.78
PBM binding z-score [8]: 6.6
PBM binding z-score [9]: 6.85
PBM binding z-score [10]: 7.33

TAGCCTGGGTCATGCGGGCCAGTATAGTGTCGGC
PBM binding z-score [1]: 3.19
PBM binding z-score [2]: 1.79
PBM binding z-score [3]: -0.665
PBM binding z-score [4]: 1.03
PBM binding z-score [5]: -0.444
PBM binding z-score [6]: 3.4
PBM binding z-score [7]: 2.12
PBM binding z-score [8]: 2.48
PBM binding z-score [9]: 0.16
PBM binding z-score [10]: 1.54

AGGATGAGGTTACCAAAGATCAGGGAAACGCTTG
PBM binding z-score [1]: 1.74
PBM binding z-score [2]: 6.04
PBM binding z-score [3]: 0.206
PBM binding z-score [4]: 3.17
PBM binding z-score [5]: 0.353
PBM binding z-score [6]: 2.93
PBM binding z-score [7]: 1.55
PBM binding z-score [8]: 1.76
PBM binding z-score [9]: 0.744
PBM binding z-score [10]: 1.12

GATACAGGGTCTGCTAGAGGCCAGAGTATGGAAA
PBM binding z-score [1]: -0.351
PBM binding z-score [2]: -0.359
PBM binding z-score [3]: -0.605
PBM binding z-score [4]: -0.772
PBM binding z-score [5]: -0.649
PBM binding z-score [6]: -0.759
PBM binding z-score [7]: 0.108
PBM binding z-score [8]: -0.444
PBM binding z-score [9]: -0.281
PBM binding z-score [10]: -0.382

TCGAGTTGGTCAAAGGTCACACACTCGAAATGCG
PBM binding z-score [1]: 5.98
PBM binding z-score [2]: 5.57
PBM binding z-score [3]: 3.08
PBM binding z-score [4]: 5.33
PBM binding z-score [5]: 0.74
PBM binding z-score [6]: 6.37
PBM binding z-score [7]: 10.4
PBM binding z-score [8]: 9.4
PBM binding z-score [9]: 8.64
PBM binding z-score [10]: 11.3

CCTTACGGGTGACTCCAGGTTATAGCATCGGAGT
PBM binding z-score [1]: 0.642
PBM binding z-score [2]: 5.37
PBM binding z-score [3]: 0.839
PBM binding z-score [4]: 1.76
PBM binding z-score [5]: -0.486
PBM binding z-score [6]: 1.35
PBM binding z-score [7]: 0.581
PBM binding z-score [8]: 0.491
PBM binding z-score [9]: -0.12
PBM binding z-score [10]: 0.123

CCGACTGGGGCAAGTTTACCATAACGCACAGCCA
PBM binding z-score [1]: -0.129
PBM binding z-score [2]: 0.0135
PBM binding z-score [3]: 0.16
PBM binding z-score [4]: 0.0377
PBM binding z-score [5]: -0.603
PBM binding z-score [6]: 0.536
PBM binding z-score [7]: 0.987
PBM binding z-score [8]: 0.774
PBM binding z-score [9]: -0.288
PBM binding z-score [10]: 0.451

ATCTCTAAGTAAGACTCAGTTCAGTGAAGAACGC
PBM binding z-score [1]: 0.404
PBM binding z-score [2]: 0.702
PBM binding z-score [3]: 0.509
PBM binding z-score [4]: 0.112
PBM binding z-score [5]: 0.924
PBM binding z-score [6]: 0.0114
PBM binding z-score [7]: -0.0993
PBM binding z-score [8]: 0.324
PBM binding z-score [9]: 0.0174
PBM binding z-score [10]: 0.392

CCTTACGGGTCAAGGTTATAGTACGGGTGGTACG
PBM binding z-score [1]: 6.07
PBM binding z-score [2]: 3.88
PBM binding z-score [3]: 0.501
PBM binding z-score [4]: 3.24
PBM binding z-score [5]: 0.225
PBM binding z-score [6]: 5.17
PBM binding z-score [7]: 4.78
PBM binding z-score [8]: 4.77
PBM binding z-score [9]: 1.91
PBM binding z-score [10]: 3.37

CCTACTGGGGCATTCAGAGGTCATTGATCATATG
PBM binding z-score [1]: 3.08
PBM binding z-score [2]: 4.37
PBM binding z-score [3]: 6.25
PBM binding z-score [4]: 3.91
PBM binding z-score [5]: 0.359
PBM binding z-score [6]: 4.07
PBM binding z-score [7]: 3.34
PBM binding z-score [8]: 4.13
PBM binding z-score [9]: 1.23
PBM binding z-score [10]: 3.12

TGTATTAGTTGATTAGGGCAACCGAAACAGCGGA
PBM binding z-score [1]: 0.242
PBM binding z-score [2]: 0.0777
PBM binding z-score [3]: 0.397
PBM binding z-score [4]: 0.234
PBM binding z-score [5]: 1.3
PBM binding z-score [6]: 0.484
PBM binding z-score [7]: 0.304
PBM binding z-score [8]: 0.782
PBM binding z-score [9]: 0.748
PBM binding z-score [10]: 0.794

CAAACTAGGTAACCGGAAGGTCAAAGTCCGCATG
PBM binding z-score [1]: 4.07
PBM binding z-score [2]: 3.94
PBM binding z-score [3]: 3.88
PBM binding z-score [4]: 3.43
PBM binding z-score [5]: 0.672
PBM binding z-score [6]: 4.48
PBM binding z-score [7]: 4.83
PBM binding z-score [8]: 4.98
PBM binding z-score [9]: 2.22
PBM binding z-score [10]: 4.2

CAAACTAGGTCACGAAAGGACAAAGTCGAATGAC
PBM binding z-score [1]: 5.05
PBM binding z-score [2]: 6.1
PBM binding z-score [3]: 1.25
PBM binding z-score [4]: 4.08
PBM binding z-score [5]: 0.368
PBM binding z-score [6]: 5.41
PBM binding z-score [7]: 9.21
PBM binding z-score [8]: 7.34
PBM binding z-score [9]: 5.83
PBM binding z-score [10]: 7.48

GGAACGAGGGCAAGTTGATAGGAGAGTTTGATGG
PBM binding z-score [1]: 0.63
PBM binding z-score [2]: 0.287
PBM binding z-score [3]: -0.48
PBM binding z-score [4]: 0.289
PBM binding z-score [5]: -0.332
PBM binding z-score [6]: 1.81
PBM binding z-score [7]: 1.05
PBM binding z-score [8]: 0.946
PBM binding z-score [9]: 0.0757
PBM binding z-score [10]: 0.63

CAAACTAGGTCCCAGAGGTCAAAGTCCGTGCGTA
PBM binding z-score [1]: 4.91
PBM binding z-score [2]: 5.18
PBM binding z-score [3]: 5.61
PBM binding z-score [4]: 5.18
PBM binding z-score [5]: 1.42
PBM binding z-score [6]: 4.98
PBM binding z-score [7]: 4.51
PBM binding z-score [8]: 4.75
PBM binding z-score [9]: 2.13
PBM binding z-score [10]: 4.08

TCTAGCACGCCAGAGGGTCACTCAAGAGGTACGG
PBM binding z-score [1]: 1.04
PBM binding z-score [2]: 1.11
PBM binding z-score [3]: -0.323
PBM binding z-score [4]: 0.821
PBM binding z-score [5]: -0.814
PBM binding z-score [6]: 2.01
PBM binding z-score [7]: 0.836
PBM binding z-score [8]: 1.13
PBM binding z-score [9]: 1.71
PBM binding z-score [10]: 1.2

TTTTGTAGATCAATAGAGGTTAAGAAAGTGCGCT
PBM binding z-score [1]: 0.883
PBM binding z-score [2]: 3.94
PBM binding z-score [3]: 1.12
PBM binding z-score [4]: 1.9
PBM binding z-score [5]: 0.26
PBM binding z-score [6]: 2.02
PBM binding z-score [7]: 0.38
PBM binding z-score [8]: 1.37
PBM binding z-score [9]: 1.13
PBM binding z-score [10]: 1.41

TAGCCAAGGTCATTGGGCCAGTATAGTACGCATC
PBM binding z-score [1]: 7.45
PBM binding z-score [2]: 5.57
PBM binding z-score [3]: 1.49
PBM binding z-score [4]: 4.67
PBM binding z-score [5]: 0.952
PBM binding z-score [6]: 5.95
PBM binding z-score [7]: 6
PBM binding z-score [8]: 5.57
PBM binding z-score [9]: 2.47
PBM binding z-score [10]: 3.59

Source: the supplement of paper PMC6555819
